Measurements reported in PubChem BioAssay.
Calls of active or inactive are those of the source. Unless noted, how the calls were made is not given here.

Legend:
[1] = HepG2 liver cancer cell viability effects, profiling panel, resazurin fluorescence, 24 h, PK04 Diversity Set (AID 1172); conditions: higher = more signal
[2] = basal S. cerevisiae growth modulation, no modifier, primary screen, OD600, strain BY4716, 24 h, basal condition (AID 1173); conditions: OD600, 24 h, higher = more signal, called active from +8 up or from −8 down
[3] = MM1S myeloma cell viability, profiling panel, resazurin fluorescence, basal, 24 h, PK04 Diversity Set (AID 1174); conditions: higher = more signal, called active from +8 up or from −8 down;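 further: MM1S multiple myeloma cell line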
[4] = target: Dihydroorotate dehydrogenase (quinone), mitochondrial (Plasmodium falciparum (isolate 3D7)) (UniProt Q08210); experiment: PfDHODH enzyme inhibitors, primary screen, biochemical, C-terminal His tag, absorbance 600 nm (AID 1175); conditions: DCIP absorbance 600 nm, higher = more signal, called active from +8 up or from −8 down;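 further: recombinant parasite enzyme with a five histidine tag at its C terminus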
[5] = P. aeruginosa biofilm formation inhibitors, primary screen, strain PAO1, LB-PBS medium, absorbance 600 nm (AID 1176); conditions: P. aeruginosa PAO1 growth/biofilm, A600, 12 h; higher = more signal
[6] = S. cerevisiae RM11-1a growth modifiers, primary screen, strain RM11-1a, OD600, basal, 24 h (AID 1177); conditions: OD600, 24 h, higher = more signal, called active from +8 up or from −8 down;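 further: cultures grown under basal conditions with no added stressor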
[7] = E. coli acrAB mutant growth effects, primary screen, E. coli filamentation inducers, strain DRC39, OD650, 24 h (AID 1178); conditions: higher = more signal, called active from +8 up or from −8 down;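 further: growth measured as culture turbidity by optical density at 650 nm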
[8] = E. coli acrAB mutant growth effects, primary screen, E. coli filamentation inducers, strain DRC39, OD650, 48 h (AID 1179);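 further: screen aims at cell division blockers that make cells filament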; conditions: E. coli DRC39 delta-acrAB growth, higher = more signal, called active from +8 up or from −8 down
[9] = RPMI8226 myeloma cell viability, profiling panel, resazurin fluorescence, basal, 24 h, PK04 Diversity Set (AID 1180); conditions: higher = more signal;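 further: RPMI8826 multiple myeloma cell line at 5000 cells per well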
[10] = target: E3 ubiquitin-protein ligase XIAP (Homo sapiens) (UniProt P98170); experiment: XIAP binders, primary screen, biophysical, small-molecule microarray, fluorescence 635 nm (AID 1181); conditions: small-molecule microarray binding, higher = more signal;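 further: score merges 667 nm emission and signal to noise over triplicate slides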
[11] = tested on: XIP peptide (Xip251-270) binding; experiment: small-molecule binders of XIP peptide, primary screen, biochemical, small-molecule microarray, fluorescence 635/667 nm, 0.1 µg/mL protein (AID 1182); conditions: fluorescent protein binding, 635 nm, higher = more signal, called active from +8 up or from −8 down
XIP peptide (Xip251-270) = experiment: small-molecule binders of XIP peptide, primary screen, biochemical, small-molecule microarray, fluorescence 635/667 nm, 0.5 µg/mL protein (AID 1183); conditions: small-molecule microarray binding, fluorescence 635 nm; higher = more signal
[12] = Plasmodium falciparum growth inhibition, primary screen, strain 3D7, DAPI fluorescence, 100 nL (AID 1184);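 further: parasites grown inside human red blood cells in medium with human serum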; conditions: P. falciparum 3D7 growth, 3 d, higher = more signal
[13] = target: Homeobox protein Hox-A13 (Mus musculus) (UniProt Q62424); experiment: inhibitors of HoxA13-DNA binding, primary screen, biochemical, fluorescence polarization, labeled oligonucleotide (AID 1185); conditions: 15 min, higher = more signal, called active from +8 up or from −8 down
[14] = inhibitors of hydroxyurea-induced Chk1 phosphorylation, primary screen, imaging, HeLa, phospho-Chk1 antibody, percent positive cells (AID 1186); conditions: hydroxyurea-induced phospho-Chk1 immunofluorescence imaging, higher = more signal
[15] = inhibitors of hydroxyurea-induced Chk1 phosphorylation, primary screen, imaging, HeLa, phospho-Chk1 nuclear intensity (AID 1187); conditions: hydroxyurea-induced phospho-Chk1 immunofluorescence imaging, higher = more signal

Chain of Homeobox protein Hox-A13 (Mus musculus) (Q62424 whole entry, looked up): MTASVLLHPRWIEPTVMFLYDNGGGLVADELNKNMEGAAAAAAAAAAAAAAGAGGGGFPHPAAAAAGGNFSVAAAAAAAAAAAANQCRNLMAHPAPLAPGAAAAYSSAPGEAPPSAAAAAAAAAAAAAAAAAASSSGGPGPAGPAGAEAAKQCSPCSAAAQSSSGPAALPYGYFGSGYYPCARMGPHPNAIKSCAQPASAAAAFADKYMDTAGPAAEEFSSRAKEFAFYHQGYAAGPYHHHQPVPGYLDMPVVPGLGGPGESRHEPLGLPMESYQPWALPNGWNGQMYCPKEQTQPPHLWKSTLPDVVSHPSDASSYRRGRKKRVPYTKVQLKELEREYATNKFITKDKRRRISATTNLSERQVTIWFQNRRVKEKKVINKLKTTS
Chain of E3 ubiquitin-protein ligase XIAP (Homo sapiens) (P98170 whole entry, looked up): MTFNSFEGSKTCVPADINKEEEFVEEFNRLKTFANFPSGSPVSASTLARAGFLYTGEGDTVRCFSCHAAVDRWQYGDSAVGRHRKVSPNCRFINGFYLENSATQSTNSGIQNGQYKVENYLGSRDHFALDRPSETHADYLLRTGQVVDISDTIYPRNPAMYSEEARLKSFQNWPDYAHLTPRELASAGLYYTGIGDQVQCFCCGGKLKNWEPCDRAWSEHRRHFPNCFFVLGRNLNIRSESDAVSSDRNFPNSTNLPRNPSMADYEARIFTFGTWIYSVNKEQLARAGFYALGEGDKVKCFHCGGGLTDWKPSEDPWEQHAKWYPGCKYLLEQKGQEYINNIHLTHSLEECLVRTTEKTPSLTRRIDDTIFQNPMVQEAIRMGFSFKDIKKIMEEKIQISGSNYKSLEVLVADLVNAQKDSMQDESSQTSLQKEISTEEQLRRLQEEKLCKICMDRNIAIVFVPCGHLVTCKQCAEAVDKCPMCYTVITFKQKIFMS
Chain of Dihydroorotate dehydrogenase (quinone), mitochondrial (Plasmodium falciparum (isolate 3D7)) (Q08210 whole entry, looked up): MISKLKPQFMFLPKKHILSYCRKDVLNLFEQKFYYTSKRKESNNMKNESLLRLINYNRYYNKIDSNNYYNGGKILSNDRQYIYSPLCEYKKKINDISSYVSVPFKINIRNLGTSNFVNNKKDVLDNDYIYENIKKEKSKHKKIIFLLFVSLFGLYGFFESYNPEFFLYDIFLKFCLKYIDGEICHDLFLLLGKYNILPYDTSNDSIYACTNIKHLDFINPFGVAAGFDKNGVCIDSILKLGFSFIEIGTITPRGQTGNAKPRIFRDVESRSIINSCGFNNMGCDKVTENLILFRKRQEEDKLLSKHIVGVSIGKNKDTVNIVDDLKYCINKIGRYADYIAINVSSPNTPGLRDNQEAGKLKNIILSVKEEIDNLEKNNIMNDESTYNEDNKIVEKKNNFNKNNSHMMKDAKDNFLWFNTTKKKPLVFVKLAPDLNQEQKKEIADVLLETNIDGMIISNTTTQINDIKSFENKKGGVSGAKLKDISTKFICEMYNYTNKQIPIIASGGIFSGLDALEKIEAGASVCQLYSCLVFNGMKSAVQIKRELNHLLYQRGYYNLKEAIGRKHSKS

SMILES | z-score [1] | z-score [2] | z-score [3] | composite z-score [4] | z-score [5] | z-score [6] | z-score [7] | z-score [8] | z-score [9] | composite z-score [10] | composite z-score [11] | composite z-score (XIP peptide (Xip251-270)) | z-score [12] | z-score [13] | z-score [14] | z-score [15]
COc1cc(CO)cc(I)c1O[C@H]1C=C(C(=O)NCCO)C[C@@H](NC2CCCCCC2)[C@@H]1O | 0.371 | -4.02 (inactive) | 0.115 (inactive) | 1.11 (inactive) | -0.896 (inactive) | 0.77 (inactive) | 0.901 (inactive) | 0.12 (inactive) | 0.215 | -0.11 | 0.509 (inactive) | 0.649 | -3.18 | -7.19 (inactive) | -0.75 (inactive) | -1.01 (inactive)
[N-]=[N+]=Nc1ccccc1[C@H]1OC(c2ccc(OCCCO)cc2)=N[C@@]1(Cc1ccccc1)C(=O)NCC(O)CO (stereo partly drawn) | 1.21 | -1.65 (inactive) | -1.21 (inactive) | -0.0513 (inactive) | -1.08 (inactive) | 0.972 (inactive) | 0.413 (inactive) | 0.318 (inactive) | -1.28 | 0.0487 | 0.448 (inactive) | 0.536 | -1.84 | -4.34 (inactive) | 0.0068 (inactive) | 0.251 (inactive)
N#Cc1ccc(NN2C(C(O)C3CC=CCC3)C=CC3C(=O)N(c4ccccc4)C(=O)C32)cc1 (stereo not drawn) | -1.3 | 0.0837 (inactive) | -0.609 (inactive) | 0.0758 (inactive) | 1.36 (inactive) | 0.601 (inactive) | 0.0108 (inactive) | 0.123 (inactive) | -0.382 | -0.0848 | 0.0603 (inactive) | 0.678 | 0.134 | -2.69 (inactive) | 0.123 (inactive) | 0.22 (inactive)
C=CC1c2cc(O)c(OC)cc2CCN1C (stereo not drawn) | -0.582 | -0.457 (inactive) | -0.728 (inactive) | -3.34 (inactive) | -0.283 (inactive) | -0.071 (inactive) | -0.0683 (inactive) | 0.113 (inactive) | -1.16 | 0.031 | 0.767 (inactive) | 0.543 | 0.166 | -3.83 (inactive) | 0.298 (inactive) | 0.468 (inactive)
CCOC(=O)C1=C[C@@H](C(C)(C)C)N(S(=O)(=O)c2ccc(C)cc2)[C@H]1c1ccc(C#N)cc1 | -0.718 | 2.25 (inactive) | -0.153 (inactive) | -0.158 (inactive) | 0.16 (inactive) | 1.56 (inactive) | -0.264 (inactive) | -0.361 (inactive) | -1.22 | -0.0559 | -0.331 (inactive) | 0.662 | -1.82 | -0.543 (inactive) | 0.892 (inactive) | 1.21 (inactive)
C=C(C)[C@@H]1CC=C(C(O)C2C=CC3C(=O)N(c4ccccc4)C(=O)C3N2Nc2ccc([N+](=O)[O-])cc2)CC1 (stereo partly drawn) | -0.783 | 0.139 (inactive) | -0.66 (inactive) | 1 (inactive) | 0.741 (inactive) | 0.526 (inactive) | -1.17 (inactive) | -1.37 (inactive) | -0.204 | -0.0848 | 0.26 (inactive) | -0.0122 | -1.26 | -1.49 (inactive) | 0.248 (inactive) | 0.0235 (inactive)
C=CCC(OC(C)=O)[C@@H]1[C@@H](N(Cc2cc3ccccc3o2)C(=O)Cc2ccc(OC)cc2)c2cc(OCCCO)ccc2N1C(=O)c1ccc2ccccc2n1 (stereo partly drawn) | -1.11 | -0.791 (inactive) | 0.472 (inactive) | 0.278 (inactive) | 0.268 (inactive) | -0.266 (inactive) | 0.945 (inactive) | 0.346 (inactive) | -0.0391 | -0.058 | -0.206 (inactive) | -0.454 | -2.17 | -2.1 (inactive) | 0.16 (inactive) | 0.158 (inactive)
O=C1C2C=CC(C(O)c3ccc([N+](=O)[O-])cc3)N(Nc3ccccc3F)C2C(=O)N1c1ccccc1 (stereo not drawn) | -0.54 | -1.45 (inactive) | -0.348 (inactive) | 0.15 (inactive) | 1.19 (inactive) | 0.646 (inactive) | -0.892 (inactive) | -0.591 (inactive) | -0.608 | 0.0049 | 0.946 (inactive) | 0.679 | -0.111 | -3.41 (inactive) | 0.8 (inactive) | -0.314 (inactive)
CC(C)NC(=O)[C@@]1(c2ccc([N+](=O)[O-])cc2)CC(=O)N(CC23CC4CC(CC(C4)C2)C3)[C@@H]1c1ccc(CO)cc1 | -1.21 | -0.692 (inactive) | -2.06 (inactive) | -0.257 (inactive) | 0.792 (inactive) | 0.311 (inactive) | -0.502 (inactive) | -0.655 (inactive) | -3.14 | -0.0295 | 1.26 (inactive) | 0.918 | -0.948 | -4.97 (inactive) | 0.103 (inactive) | 0.412 (inactive)
CCCCCC1=C2CNC(Cc3ccccc3)(C(=O)OC)C=C2C(C)C1=O (stereo not drawn) | -1.19 | 1.36 (inactive) | -1.79 (inactive) | -0.461 (inactive) | 0.026 (inactive) | 0.546 (inactive) | -0.767 (inactive) | -0.217 (inactive) | -1.5 | -0.138 | -0.186 (inactive) | 0.247 | -0.662 | -8.44 (active) | 1.14 (inactive) | 0.846 (inactive)
O=C(NC1CC1)[C@@H]1c2ccccc2C(=O)N(CC23CC4CC(CC(C4)C2)C3)[C@H]1c1ccc(CO)cc1 | 0.658 | -0.498 (inactive) | 0.74 (inactive) | -0.329 (inactive) | 0.338 (inactive) | 0.123 (inactive) | -0.0508 (inactive) | -0.428 (inactive) | 1.07 | 0.141 | 0.383 (inactive) | 0.686 | -2.22 | -5.05 (inactive) | -0.0001 (inactive) | 0.169 (inactive)
CN(C)C(=O)[C@]1(Cc2ccccc2)N=C(c2ccc(OCCCO)cc2)O[C@@H]1c1ccccc1CN=[N+]=[N-] | 0.432 | -1.3 (inactive) | -0.0662 (inactive) | -0.979 (inactive) | -0.248 (inactive) | 0.22 (inactive) | -0.348 (inactive) | 0.686 (inactive) | 0.431 | 0.0651 | 0.245 (inactive) | 0.764 | -2.6 | -4.47 (inactive) | 0.0164 (inactive) | 0.304 (inactive)
O=C1O[C@H](c2ccccc2)[C@H](c2ccccc2)N2[C@H]1[C@@H](C(=O)O)[C@]1(C(=O)Nc3ccc(C#CCCO)cc31)[C@H]2c1ccc(OCCO)cc1 | 0.174 | -0.829 (inactive) | 0.686 (inactive) | -1.01 (inactive) | 0.967 (inactive) | 0.159 (inactive) | 0.312 (inactive) | 0.471 (inactive) | 0.68 | -0.177 | 0.671 (inactive) | 0.856 | -0.481 | -5.39 (inactive) | -0.255 (inactive) | -0.132 (inactive)
CC(C)c1nc2cc(Br)ccc2c(=O)o1 | 0.693 | 1.25 (inactive) | -0.47 (inactive) | 0.374 (inactive) | 0.13 (inactive) | 0.0542 (inactive) | 0.692 (inactive) | 1.24 (inactive) | 0.0076 | 0.0705 | 0.697 (inactive) | 0.355 | -0.795 | -0.27 (inactive) | -0.0165 (inactive) | 0.0785 (inactive)
C=C(CCCC)C(=O)CC[C@@H](OC(=O)c1ccccc1-c1ccccc1C(=O)O)c1ccccc1OCCO | -0.174 | -2.49 (inactive) | -0.608 (inactive) | -1.35 (inactive) | 0.118 (inactive) | -1.61 (inactive) | 0.625 (inactive) | 0.403 (inactive) | -1.49 | 0.269 | 0.721 (inactive) | 0.145 | -2.92 | -6.26 (inactive) | 0.779 (inactive) | 1.38 (inactive)
C=CCOC(=O)[C@@H]1[C@H]2C(=O)O[C@H](c3ccccc3)[C@H](c3ccccc3)N2[C@H](c2ccc(OCCOC(=O)[C@H]3C[C@H]4C(=O)N[C@@H](CCCCN(C)C)C(=O)N4[C@H]3c3ccc(O)cc3)cc2)[C@@]12C(=O)Nc1ccc(I)cc12 | -0.148 | -0.679 (inactive) | -0.467 (inactive) | -2.47 (inactive) | 1.34 (inactive) | 1.6 (inactive) | -0.466 (inactive) | 0.236 (inactive) | -0.431 | -0.224 | 0.94 (inactive) | 0.849 | -1.92 | 5.3 (inactive) | 0.289 (inactive) | 0.419 (inactive)
O=C(NCc1ccc(F)cc1)[C@H]1C[C@H]2C(=O)N3CCC[C@H]3C(=O)N2[C@H]1c1ccc(O)cc1 | -0.388 | -0.542 (inactive) | 0.698 (inactive) | -1.47 (inactive) | 2.39 (inactive) | -0.795 (inactive) | 0.639 (inactive) | -0.545 (inactive) | 0.379 | 0.33 | -0.0173 (inactive) | 0.702 | -1.21 | 1.55 (inactive) | -0.717 (inactive) | -0.415 (inactive)
COCCOC(=O)N1C(=O)[C@@]2(c3cc(C#CCCO)ccc31)[C@H](C(N)=O)[C@H]1C(=O)O[C@H](c3ccccc3)[C@H](c3ccccc3)N1[C@@H]2c1ccccc1OCCO | -0.231 | 1.11 (inactive) | -2.76 (inactive) | 0.754 (inactive) | 0.594 (inactive) | 2.34 (inactive) | 0.354 (inactive) | 0.449 (inactive) | -1.95 | -0.124 | 1.47 (inactive) | 0.832 | -1.31 | -3.88 (inactive) | 0.0461 (inactive) | -0.303 (inactive)
